In all, about 320,000 compounds went through this assay and about 2,100 (0.66%) were called active. Another 53% or so got no clear call; they are omitted. The call rests on the fitted dose curve; in most records, active means well fitted inhibition curve with a large enough effect in the signal ratio, with a control signal flat (not every such curve was filed as active); inconclusive means small, poorly fitted or top-dose-only effect, or effect the other way, or a change in a side signal; inactive means flat fitted curve, though single readings scatter; the % refers to the signal ratio. The full list was thinned out, with actives kept by preference.
Potency means the concentration at half of the fitted maximal effect.

This assay can be described thus: qHTS Assay for Lipid Storage Modulators in Drosophila S3 Cells.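 On cell number change: cells counted by Cell Tracker Red CMTPX staining in the red channel.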 On lipid storage change, negative = inhibition: on the % scale 0 is the no-effect control and ±100 the full control effect. As to conditions: BODIPY lipid droplet fluorescence, 18-24 h, cells fed with added oleic acid; cell number change: measured here: cell count max response; series mostly up to 46.1 µM; lipid storage change, negative = inhibition: at the top concentration. In outline:
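Drosophila S3 cells loaded with oleic acid (400 uM, as added) and compounds at several concentrations; lipid droplets imaged by 488-nm laser-scanning cytometry, 500–530 nm intensity and object ratio to cell channel. Percent activity normalized to 20 uM Triacsin C.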
On to `Cc1ccc(C(=O)NNc2ncnc3c2cnn3C)cc1`, for which the “lipid storage change, negative = inhibition” value is 3.58% (inactive) and the cell number change was determined as -1.39%.

In the case of `O=C(Nc1ccc(S(=O)(=O)Nc2ncccn2)cc1)C1=COCCO1`, the “lipid storage change, negative = inhibition” value was 18% (inactive) and the cell number change turned out to be 6.63%. In the case of `COc1ccc(Cl)cc1NC(=O)CN(C)CC(=O)Nc1ccccc1-c1ccccc1`, the “lipid storage change, negative = inhibition” value was 1.41% (inactive) and the cell number change was 22.9%.

As to `CN(C)c1ccc(NC(=O)CN2CCC(NC(=O)C3CCCCC3)CC2)cc1`, the “lipid storage change, negative = inhibition” value was -9.2% (inactive) and the cell number change is 6.84%.

As to `Cc1nn(C)c(Cl)c1CN1CCN(CCC(C)C)C(CCO)C1` (stereo not given), the “lipid storage change, negative = inhibition” value is -10.1% (inactive) and the cell number change was 11.3%.

Take `O=C(COC(=O)c1cccs1)Nc1ccccc1Cl`: the Potency is 16.4 µM (active) and the cell number change amounted to 2.94%. On to `CC1CCN(CCNC(=S)Nc2ccc(Cl)cc2)CC1`, for which the “lipid storage change, negative = inhibition” value is 0.944% (inactive) and the cell number change amounted to 5.06%. As to `O=C(NCCc1ccc(Cl)cc1)c1ccc2c(c1)OCO2`, the “lipid storage change, negative = inhibition” value is -3.03% (inactive). As to `CC(C)Oc1cccc(C(=O)C2CCCN(C(=O)c3csnn3)C2)c1` (stereo not given), the “lipid storage change, negative = inhibition” value is -2.76% (inactive) and the cell number change was 3.1%. Consider `O=C(COC(=O)/C=C/c1ccccc1)NCc1ccccc1Cl`, for which the “lipid storage change, negative = inhibition” value is 0.13% (inactive). As to `Nc1nnc(SCc2ccccc2F)s1`, the “lipid storage change, negative = inhibition” value was 20.7% (inactive) and the cell number change is 16.1%. Take `COc1ccc2c(c1)C(=O)N1[C@H]3c4cc(C)ccc4OC[C@@H]3[C@H](c3ccccc3)[C@]1(C)C(=O)N2`: the “lipid storage change, negative = inhibition” value was 10.4% (inactive) and the cell number change turned out to be 11.4%. Regarding `CCC(C)(C)NC(=O)CN(C(=O)c1csnn1)c1cccc2c1CCCC2`, the compound was called inactive and the cell number change is -10.5%. Regarding `N#Cc1c(-c2ccco2)cc(-c2ccccc2)[nH]c1=O`, the call was inactive. As for `CCN(c1cccc(C)c1)S(=O)(=O)c1cc(CN2C(=O)c3cccnc3C2=O)ccc1OC`, the Potency is 8.2 µM (active) and the cell number change came out at 7.63%. Regarding `CCCn1c(-c2ccccc2)nc2c(=O)n(C)c(=O)[nH]c21`, the “lipid storage change, negative = inhibition” value was -1.42% (inactive) and the cell number change was found to be -15.6%. On to `Cc1ccc(-c2nn(CC(=O)NC(C)c3ccccc3)c(=O)c3ccccc23)cc1` (stereo not given), for which the “lipid storage change, negative = inhibition” value is -5.81% (inactive). With `NC(=O)CS(=O)(=O)c1ccc(Cl)cc1`, the “lipid storage change, negative = inhibition” value was -4.86% (inactive) and the cell number change is 0.328%.

`CCn1c(O)c(C(C#N)=C2N=c3ccccc3=N2)c2ccccc21`: the “lipid storage change, negative = inhibition” value was -0.582% (inactive) and the cell number change was 24.7%.

For the compound `O=C(CCN1c2ccccc2Sc2ccccc21)Oc1ccccc1`, the “lipid storage change, negative = inhibition” value was 1.68% (inactive) and the cell number change was -0.775%. As to `CC(=O)/C(=C/Nc1ccc(Oc2ccccc2)cc1)c1ccccc1`, the outcome was inactive. For `Cc1cccc(-n2c(C)cc(C(=O)NC3CCCCC3)c2C)c1`, the Potency was 20.6 µM (active) and the cell number change was -27.1%. In the case of `O=C(CSc1nnc2c(Cl)cc(C(F)(F)F)cn12)Nc1ccc2c(c1)OCO2`, the “lipid storage change, negative = inhibition” value was 18.7% (inactive) and the cell number change was found to be -8.45%.

In the case of `COc1cccc(-c2cccc(NC(=O)C3CCN(Cc4ccc(CO)o4)CC3)c2)c1`, the “lipid storage change, negative = inhibition” value is -3.31% (inactive) and the cell number change was -8.92%.

`COC(=O)c1ccccc1NC(=O)CNc1ccc(F)c(S(=O)(=O)N2CCOCC2)c1`: the Potency was 3.26 µM (active) and the cell number change was determined as 0.245%. With `CC1(C)CC(=O)CC(C)(C)N1OC(=O)c1ccccn1`, the Potency is 32.6 µM (active). For the compound `Cc1ccccc1NC(=S)C1=C(O)c2sccc2N(C)S1(=O)=O`, the compound was classed as inactive. Regarding `COc1ccc(S(=O)(=O)NCCc2c[nH]c3ccc(Cl)cc23)cc1`, the Potency was 20.6 µM (active). In the case of `Cn1c(Cn2c(=O)sc3ccccc32)nnc1SCC(N)=O`, the “lipid storage change, negative = inhibition” value was 2.33% (inactive) and the cell number change worked out at 4.82%. For `COc1cc(/C=C/C(=O)N2CCN(c3ccccn3)CC2)cc(OC)c1OC`, the Potency was 16.4 µM (active) and the cell number change is -26.3%. As to `CS(=O)(=O)N(CC(=O)Nc1ccccc1-c1ccccc1)c1ccccc1`, the compound was classed as inactive and the cell number change was 6.57%. As for `Cc1ccc(N2CCN(/N=C/c3ccccc3)CC2)cc1`, the “lipid storage change, negative = inhibition” value was -18.6% (inactive) and the cell number change was -1.14%. For `COc1ccc(OC)c(/C=C/C(=O)N2CCCc3ccccc32)c1`, the “lipid storage change, negative = inhibition” value was -2.46% (inactive). As to `Cn1c(=O)c2c(SCC(=O)NCc3ccco3)nc(-c3ccccc3Cl)nc2n(C)c1=O`, the Potency was 8.91 µM (active) and the cell number change came to -20.7%.

Consider `O=C(CCCN1C(=O)/C(=C/c2ccccc2)SC1=S)N1CCOCC1`, for which the outcome was inactive and the cell number change was 15.4%.

Take `Cc1ccc(CNC(=O)/C=C/C(=O)O)cc1`: the “lipid storage change, negative = inhibition” value is -3.52% (inactive) and the cell number change is 15%. In the case of `CC(=O)C1=C(O)C(=O)N(Cc2ccccc2)C1c1ccc(F)cc1` (stereo not given), the “lipid storage change, negative = inhibition” value is 11.4% (inactive) and the cell number change is -7.48%. For `COC(=O)C1=C(C)N(C)C(=O)NC1c1ccc(C)cc1` (stereo not given), in that order: 3.69% (inactive) and -10.6%. For `CCOC(=O)c1cc(-c2ccc(OC)cc2)n(CCC(=O)NC2CCN(Cc3ccccc3)CC2)c1C` the same measures were 4.21% (inactive) and 11%.

As to `CC12C(=O)N(n3cnnc3)C(=O)C1C1C=CC2C1` (stereo not given), the Potency is 18.4 µM (active) and the cell number change was 2.58%. Consider `S=C(NCc1ccccc1)N1CCn2cccc2C1c1ccncc1` (stereo not given), for which the “lipid storage change, negative = inhibition” value is 5.38% (inactive) and the cell number change turned out to be 5.96%. In the case of `O=C(NN(C(=O)C1CC1)c1nc2ccccc2s1)C1CC1`, the “lipid storage change, negative = inhibition” value is 0.109% (inactive) and the cell number change is 4.43%. As to `Cc1nn(-c2ccccc2)c(C)c1S(=O)(=O)O`, the “lipid storage change, negative = inhibition” value was 28.4% (inactive) and the cell number change was -1.62%. `Cc1cc(C)cc(N2CC(C)(C)C2=O)c1`: the “lipid storage change, negative = inhibition” value is -16.4% (inactive).

Turning to `O=C1C2CC=C(Cl)CC2C(=O)N1CCC[n+]1cccc2ccccc21` (stereo not given), the “lipid storage change, negative = inhibition” value was 16.7% (inactive) and the cell number change is -1.42%.

These data come from PubChem BioAssay AID2685 (National Center for Advancing Translational Sciences (NCATS), 2010).
